Bioassay records (PubChem BioAssay)
V-ATPase pH: regulators of yeast V-ATPase proton pumping, primary screen, pHLuorin cytosolic pH fluorescence. S. cerevisiae. response, % at 10 µM. actives 0.37% (n = 350,000); in the data active = response mostly above about 7.3%, no sharp cut-off; inactive = mostly below about 5.4%; note: actives read high
Rce1 inh: yeast Rce1p protease inhibitors, primary screen, biochemical, fluorescence, cell-free homogeneous. CAAX prenyl protease 2 (Saccharomyces cerevisiae (strain ATCC 204508 / S288c)), Q03530. yeast membranes, quenched prenylated peptide cleavage fluorescence. calls only. actives 0.27% (n = 290,000). AID 2563, 2010;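 active = fall in fluorescence gain of 50% or more versus controls, with final raw signal at or below 3038400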
NPR1 activator: GC-A stimulated cGMP production enhancers – HEK293 GC-A cells, cGMP TR-FRET, EC30 ANP, primary screen | actives 0.14% (n = 370,000) | 0% at EC30 ANP, 100% saturating ANP | activation, % at 10 µM; in the data active = activation above about 40%
Target sequence (P16066 whole entry, looked up): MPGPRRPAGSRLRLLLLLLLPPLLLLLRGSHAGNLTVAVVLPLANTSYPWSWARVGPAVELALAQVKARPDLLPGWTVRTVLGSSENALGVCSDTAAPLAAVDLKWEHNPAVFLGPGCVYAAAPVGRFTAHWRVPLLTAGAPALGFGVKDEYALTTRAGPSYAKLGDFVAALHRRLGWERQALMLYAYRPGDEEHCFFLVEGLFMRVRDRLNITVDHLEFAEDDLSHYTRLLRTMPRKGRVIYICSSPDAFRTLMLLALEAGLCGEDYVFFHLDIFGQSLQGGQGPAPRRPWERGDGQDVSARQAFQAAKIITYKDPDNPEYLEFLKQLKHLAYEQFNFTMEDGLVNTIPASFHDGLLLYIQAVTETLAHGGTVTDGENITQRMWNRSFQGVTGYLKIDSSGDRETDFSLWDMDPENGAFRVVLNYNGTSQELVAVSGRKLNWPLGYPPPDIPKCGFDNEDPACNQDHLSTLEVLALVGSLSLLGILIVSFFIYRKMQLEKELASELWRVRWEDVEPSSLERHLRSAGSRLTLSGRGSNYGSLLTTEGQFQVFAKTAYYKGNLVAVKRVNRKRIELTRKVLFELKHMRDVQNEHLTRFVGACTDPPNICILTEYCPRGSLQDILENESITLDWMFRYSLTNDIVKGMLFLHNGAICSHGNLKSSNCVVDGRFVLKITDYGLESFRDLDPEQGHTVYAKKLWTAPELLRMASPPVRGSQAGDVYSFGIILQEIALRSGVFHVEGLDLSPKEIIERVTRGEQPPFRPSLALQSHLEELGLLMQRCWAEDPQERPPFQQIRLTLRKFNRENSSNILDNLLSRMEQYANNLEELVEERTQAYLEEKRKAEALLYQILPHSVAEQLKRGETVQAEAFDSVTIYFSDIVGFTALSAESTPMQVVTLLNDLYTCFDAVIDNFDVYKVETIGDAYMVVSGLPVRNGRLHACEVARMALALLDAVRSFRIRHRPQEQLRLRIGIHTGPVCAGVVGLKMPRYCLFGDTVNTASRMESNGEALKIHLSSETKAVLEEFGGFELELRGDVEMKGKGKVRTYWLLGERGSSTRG
NPR2 activator: human GC-B receptor activators, primary screen, HEK293 GC-B cells, cGMP TR-FRET, EC30 CNP; 0% at EC30 CNP, 100% saturating CNP; activation, % at 10 µM; actives 0.11% (n = 370,000); AID 1920062, 2024; Atrial natriuretic peptide receptor 2 (Homo sapiens), P20594;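 active = activation at 10 µM reaching about 35% in either raw or pattern-adjusted values, limit read from the data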
Efflux pump mplx: inhibitors of Candida efflux pumps in yeast, primary screen, S. cerevisiae, Nile Red, multiplex; actives 0.44% (n = 330,000); S. cerevisiae Candida pump triplex; inhibition, % at 10 µM; AID 485275, 2010;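 active = plate passing quality check with inhibition over a set limit, or well fluorescence over plate mean plus 4 SD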;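 note: Nile Red retained in pooled yeast measured as flow cytometry median fluorescence; higher means more Nile Red kept so more efflux inhibition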
NSD2 HMT inh: NSD2 histone methyltransferase inhibitors, primary screen, biochemical, AlphaScreen, single concentration, set 2 | inhibition, % at 12.5 µM | NSD2 peptide methylation, 120 min | actives 0.54% (n = 310,000) | Histone-lysine N-methyltransferase NSD2 (Homo sapiens), O96028; in the data active = inhibition above about 50%
Each line names hits and unclear results; the compound was inactive in the other large screens. Only some compounds are listed: those with a hit (about 1.6% of all), similar ones and a draw of the others.

COc1ccc(C2CC(c3cccs3)=NN2c2ccc(C=O)cc2)cc1 (stereo not given)	Rce1 inh active (no result: V-ATPase pH)
CCOC(=O)c1sc(-c2ccc(OC)cc2)cc1N	none
N#Cc1ccc(CSc2nnc(-c3c[nH]c4ccccc34)n2-c2ccccc2)cc1	Rce1 inh active
CCOc1ccc(-n2c(SCC(=O)N3CCCC3)nc3ccccc3c2=O)cc1	none (no result: V-ATPase pH, Rce1 inh, NPR1 activator, NPR2 activator, Efflux pump mplx)
COc1ccc(-c2cc(C)nc3c(-c4ccccc4)cnn23)cc1	V-ATPase pH 100 (no result: Efflux pump mplx)
CCOc1ccc(-n2c(SCC(=O)Nc3ccc4cn[nH]c4c3)nnc2-c2ccc(C(C)(C)C)cc2)cc1	none (no result: V-ATPase pH, Rce1 inh, Efflux pump mplx)
C(=C\c1ccco1)/C1=NN(c2ccccc2)C(c2ccco2)C1 (stereo not given)	Efflux pump mplx 1.4 (no result: NPR1 activator, NPR2 activator)
CN1CCN(CCC(=O)Nc2ccc3c(c2)OCO3)CC1	none
Oc1ccc2ccccc2c1C=NC12CN3CCN(CN(C3)C1)C2	NSD2 HMT inh 113.1 (no result: Rce1 inh)
C[C@@H](NC(=O)c1ncn2c1c(=O)[nH]c1ccc(Br)cc12)c1ccccc1	NPR2 activator 40 (no result: Rce1 inh, Efflux pump mplx, NSD2 HMT inh)
Cc1ccc(CNC(=O)c2cc(-c3ccccc3C)nn2CC2CC(c3cccnc3)=NO2)cc1 (stereo not given)	none (no result: Rce1 inh, NSD2 HMT inh)
CC(=O)Oc1ccc(N(C(C)=O)S(=O)(=O)c2ccc(C)cc2)c2ccccc12	none
CC1CCCCC1NC(=O)Cn1c(CN2CCCCC2)nc2ccccc2c1=O (stereo not given)	none
CC(C)(C)C(=O)OCc1nc(-c2ccc(C(F)(F)F)cc2)cs1	V-ATPase pH 21
CCOC(=O)c1nc2cc3n(c(C)c-2c1C)C(C)C(CC)=C3C (stereo not given)	Rce1 inh active
c1ccc(Cn2c(SC3CCCCC3)nnc2-c2cccnc2)cc1	none (no result: V-ATPase pH, Rce1 inh, Efflux pump mplx)
CCS(=O)(=O)c1ncc(Cl)c(C(=O)Nc2ccc(S(=O)(=O)N3CCCC(C)C3)cc2)n1 (stereo not given)	NPR1 activator 43.5, NPR2 activator 41.4
CN1CCN(C2=C(Cl)C(=O)C(c3cnc(N4CCCCC4)s3)=C(Cl)C2=O)CC1	V-ATPase pH 17 (no result: NPR1 activator, NPR2 activator, NSD2 HMT inh)
CCOC(=O)c1[nH]c2c(c1-c1ccccc1)C(=O)CC(c1ccc(OC)c(OC)c1)C2 (stereo not given)	none (no result: NSD2 HMT inh)
CN(C(=O)CSc1nnc(-c2ccc(F)cc2)n1C)C1CCS(=O)(=O)C1 (stereo not given)	V-ATPase pH 10.1 (no result: Rce1 inh)
COc1ccc(C(=O)CN2C(=O)c3ccccc3C2=O)c(OC)c1C	V-ATPase pH 19
CC(C)c1[nH]nc2c1C(C1C=CCCC1)C(C#N)=C(N)O2 (stereo not given)	none
CCC(=O)N1CCc2cc(Br)c(S(=O)(=O)N3CCCC(C(=O)NC(C)(C)C)C3)cc21 (stereo not given)	none (no result: V-ATPase pH, Rce1 inh, Efflux pump mplx)
Cc1ccc(NC(=O)NC(=O)CSc2nnc(-c3ccc(Cl)cc3Cl)n2N)c(C)c1	V-ATPase pH 14
COc1ccc(C2C(C(=O)Nc3cc(OC)c(OC)c(OC)c3)CCC(=O)N2c2ccc(OC)cc2)cc1 (stereo not given)	none (no result: V-ATPase pH, Rce1 inh, Efflux pump mplx)
COCCNC(=O)/C(C#N)=C/c1cccc(/C=C(\C#N)C(=O)NCCOC)c1	NPR1 activator 42
COC(=O)c1ccc(C(=O)NC2CCCc3c2cnn3-c2cc(F)cc(F)c2)nc1 (stereo not given)	none
COC(=O)[C@]12C[C@H](CC(=O)NCCCCc3ccccc3)C(=O)N(CCc3ccc(OC)c(OC)c3)C1=C[C@H](C(C)(C)C)O[C@@H]2C	none (no result: V-ATPase pH, Rce1 inh, Efflux pump mplx, NSD2 HMT inh)
COC(=O)[C@H](Cc1ccccc1)N(Cc1cn(Cc2ccccc2)nn1)S(=O)(=O)c1ccccc1Br	none (no result: V-ATPase pH, Rce1 inh, Efflux pump mplx, NSD2 HMT inh)
Cc1cccc(NC(=O)C2(c3ccc([N+](=O)[O-])cc3)CCCC2)c1	Rce1 inh active
Cn1c(=O)c2c(nc(N/N=C3\CCCc4ccccc43)n2Cc2ccc(F)cc2)n(C)c1=O	NPR2 activator 50
CCOC(=O)c1sc2nc(C3CC3)cc(-c3ccc(OC)cc3)c2c1N	Rce1 inh active
COc1ccc(OC)c(/C=N/NC(=O)CSc2cc(C)nc3c(OC)cccc23)c1	Rce1 inh active
C[C@H]1[C@@H](OC(=O)Nc2ccc(C#N)cc2)CC[C@@]23CCCN2C(=O)CCC[C@@H]13	none (no result: V-ATPase pH, Rce1 inh, Efflux pump mplx, NSD2 HMT inh)
COCCn1c(=S)[nH]c2cc(C(=O)N3CCN(c4ccccc4OC)CC3)ccc2c1=O	none (no result: Rce1 inh)
COc1cc(NCc2ccccc2)c2ncn(Cc3ccccc3)c2c1	V-ATPase pH 14 (no result: Rce1 inh, NSD2 HMT inh)
CC1COCC(C)N1C1=C(Cl)C(=O)c2ccccc2C1=O (stereo not given)	NSD2 HMT inh 107 (no result: Rce1 inh, Efflux pump mplx)
CCOCCCNC(=O)/C(C#N)=C/c1cc(OC)c(O)c([N+](=O)[O-])c1	none
Cc1ccc(Nc2c(-c3ccco3)nc3nc(C)cc(C)n23)cc1	NPR1 activator 68
CCOC(=O)Cc1cc(=O)n2[nH]c(C)c(-c3ccc(Cl)cc3)c2n1	NPR1 activator 44, NPR2 activator 45
Cc1ccc(C)c(N2CCN(S(=O)(=O)c3c(C)noc3/C=C/N(C)C)CC2)c1	Efflux pump mplx 0.8
CC(=O)NN1C(=O)c2ccccc2NC1c1ccoc1 (stereo not given)	Rce1 inh active
N#C/C(=C/c1ccc(-c2cc(C(=O)O)cc(C(=O)O)c2)o1)c1nc2ccccc2s1	Efflux pump mplx 0.8 (no result: V-ATPase pH, NPR1 activator, NPR2 activator, NSD2 HMT inh)
Cc1[nH]c(-c2ccco2)nc1C(=O)O	V-ATPase pH 23
COc1ccc(S[C@]2(C(=O)N3CCN(C(C)=O)CC3)CC(=O)N(S(=O)(=O)c3ccc(F)cc3)[C@@H]2c2ccc(OC)cc2)cc1	none (no result: V-ATPase pH, Rce1 inh, Efflux pump mplx, NSD2 HMT inh)
c1cnn(Cc2cnc(N3CCOCC3)s2)c1	Rce1 inh active
COc1ccc(C(=O)C2(C(=O)Nc3cc(C)cc(C)c3)CC(c3ccccc3C(F)(F)F)=NO2)cc1 (stereo not given)	none (no result: V-ATPase pH, Rce1 inh, Efflux pump mplx, NSD2 HMT inh)
Cn1c(=O)c(C(=O)NCCO)c(O)c2ccccc21	Rce1 inh active
O=C(CC(Nc1ccc(F)cc1)c1ccccc1)c1ccccc1 (stereo not given)	Rce1 inh active
O=C(Cn1nc(-c2ccccc2)c2ccccc21)Oc1ccccc1	none (no result: V-ATPase pH, Rce1 inh, Efflux pump mplx)
OCC(CO)(CO)N=Cc1c(O)ccc2ccccc12	none
c1ccc(N2CCN(Cc3cnc(N4CCOCC4)s3)CC2)cc1	none
CCOC(=O)NC[C@@]1(C(=O)OC)CC(=O)N(Cc2ccc(Cl)cc2)[C@@H]1c1ccc(OC)cc1	none (no result: V-ATPase pH, Rce1 inh, Efflux pump mplx, NSD2 HMT inh)
O=C(COC(=O)/C=C/c1cccc(C(F)(F)F)c1)NCc1ccccc1	none
COc1ccccc1CC(=O)Nc1ccc2c(C)cc(=O)oc2c1	Rce1 inh active
CC(C)C(=O)Nc1cccc(C(=O)OCC(=O)c2ccc(Cl)cc2Cl)c1	NPR1 activator 58.7
COC(=O)c1[nH]c2c(c1C)C(=O)CC(c1ccc(OC)c(OC)c1)C2 (stereo not given)	none
Cc1ccc(S(=O)(=O)N2CCC(c3nc4ccccc4o3)CC2)s1	none (no result: V-ATPase pH, Rce1 inh, Efflux pump mplx, NSD2 HMT inh)
CCOc1ccc(NC(=O)CCSc2ccc(C)cc2)cc1	Rce1 inh active
CCCCNC(=O)C[C@H]1C[C@@]2(C(=O)OC)C(=C[C@H](C(C)(C)C)O[C@@H]2C)N(Cc2cccc3ccccc23)C1=O	none (no result: V-ATPase pH, Rce1 inh, Efflux pump mplx, NSD2 HMT inh)
CC(C)(C)c1ccc(-c2nnc(SCC(=O)Nc3ccc4cn[nH]c4c3)n2-c2ccc(Cl)cc2)cc1	none (no result: V-ATPase pH, Rce1 inh, Efflux pump mplx)
O=C(NC1=C(Nc2ccc(Cl)cc2)C(=O)c2ccccc2C1=O)c1ccccc1	none
